# Results: PubChem BioAssay (NCI)
# Compounds without any hit were thinned out: in the full panel of roughly 79,000, 15% have a hit. Calls of active or inactive are those of the source. Cut-off read from the data, not from the text of the source: active = growth inhibition above about 70%; inactive = the rest.
# Assay: NCI Yeast Anticancer Drug Screen. Data for the sgs1 mgt1 strain (AID 161);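 note: 0% = growth of cultures given vehicle only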
# Details: S. cerevisiae sgs1 mgt1 strain, stronger effect = higher value
# Description: Growth inhibition of yeast strains with defined genetic alterations is measured as a screen for potential anti-cancer activity. Selected strains with alterations in DNA damage repair or cell cycle control were exposed to compounds and growth inhibition was measured relative to vehicle treated controls. The strain used in this assay is sgs1 mgt1
# [1] = at 5.0 µM (retest, dose inferred, filed as 0.5)
# [2] = at 50.0 µM (retest, dose inferred, filed as 5.0)
Structure (SMILES),growth inhibition [1],growth inhibition [2],growth inhibition (at 50.0 µM)
Nc1ccc(Cc2ccc(Cl)cc2)cc1,-66% (inactive),95% (active),99.3% (active)
C1=C(c2ccccc2)C(c2ccc(OCCN3CCCCC3)cc2)Oc2ccccc21 (configuration not stated),24% (inactive),99% (active),97.5% (active)
CCCCCCCCCCCCCCSC(=NC)NC,100% (active),99% (active),99.5% (active)
O=C1NN(C2=NNC3(C(=O)N2)c2ccccc2-c2ccccc23)C(c2ccccc2)=N/C1=C/c1ccc(O)cc1,-9% (inactive),23% (inactive),65% (inactive)
CCCCc1ccc2nc(C)cc(N/N=C/c3ccc4c(c3)OCO4)c2c1,15% (inactive),31% (inactive),73.5% (active)
Cc1ccc2c(c1)[n+]([O-])c(N)c(C#N)[n+]2[O-],-16% (inactive),97% (active),36.3% (inactive)
O=[N+]([O-])c1cccc(S(=O)(=O)N/N=C/c2cc(I)cc([N+](=O)[O-])c2O)c1,10% (inactive),11% (inactive),34.5% (inactive)
COc1cccc(CC2N(S(=O)(=O)c3ccc(C)cc3)CCC23C(=O)Nc2ccccc23)c1OC (configuration not stated),10% (inactive),96% (active),82.2% (active)
CCCN(CCC)CC(O)c1cc(-c2ccccc2)nc2c(Cl)cc(Cl)cc12 (configuration not stated),2% (inactive),81% (active),98% (active)
CCCCCCCCCCCCCCOC(=O)C(N)Cc1ccc(O)cc1 (configuration not stated),4% (inactive),98% (active),97.9% (active)
CCCCCCn1c(SCC)c2ccccc2c1-c1nc(F)nc(F)n1,-15% (inactive),10% (inactive),90.2% (active)
COc1ccc(CN=C(N)N)c2ccccc12,-6% (inactive),-1% (inactive),-15.7% (inactive)
CNc1ccc2c(c1)c1ccccc1n2C,3% (inactive),21% (inactive),40.1% (inactive)
C=C1CC(c2ccc(OCCCN3C(=O)c4ccccc4C3=O)c(OC)c2)OC1=O (configuration not stated),1% (inactive),89% (active),91% (active)
